Bioassay records (PubChem BioAssay)
MEKK3 PB1 HTS: raises or lowers MEK5 binding to the human MEKK3 PB1 domain; binding response (% of control), % at 10 µM; bead-based flow cytometry, Alexa488-MEK5 binding to MEKK3; actives lie on both sides; 0 = blocked by unlabeled MEK5, 100 = vehicle; actives 1.4% (n = 290,000);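 active = binding response more than 3 SD above or below the average of its plate-row segment, actives on both sides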;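 also: Alexa488 bead fluorescence after subtracting the streptavidin-only scavenger bead signal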
TMEM16A inh: blocks the mouse calcium-activated chloride channel TMEM16A. Q8BHY3. HEK293 TMEM16A/YFP iodide influx fluorescence, ionomycin. normalized B-score (activity score, 25-100; higher = stronger inhibition) at 10 µM. actives 1.2% (n = 310,000). AID 588511;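 active = ratio plate-corrected score three or more library SD toward inhibition, starting fluorescence score within five deviations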;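 also: score derived from kinetic fluorescence span divided by baseline fluorescence per well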
MEKK2mut PB1 HTS: signal of MEK5 binding to mutant human MEKK2 PB1 domain; bead flow cytometry, Alexa488-MEK5 binding to MEKK2 mutant; percent response, % at 10 µM; actives 0.35% (n = 290,000); AID 1530; in the data active = percent response above about 24%, passing the limit was not always enough
NTR1 ag: agonists of human neurotensin receptor NTR1. P30989. AID 493036. activation, % at 20 µM. NTR1-U2OS beta-arrestin-GFP spot imaging, agonist mode. actives 0.17% (n = 330,000);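 active = activation at or above 40% of the spot to cytoplasm intensity ratio, with at least 20 cells analyzed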;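 also: 0% = DMSO without peptide and 100% = 100 nM NTR1 peptide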
Target sequence (P30989 whole entry, looked up): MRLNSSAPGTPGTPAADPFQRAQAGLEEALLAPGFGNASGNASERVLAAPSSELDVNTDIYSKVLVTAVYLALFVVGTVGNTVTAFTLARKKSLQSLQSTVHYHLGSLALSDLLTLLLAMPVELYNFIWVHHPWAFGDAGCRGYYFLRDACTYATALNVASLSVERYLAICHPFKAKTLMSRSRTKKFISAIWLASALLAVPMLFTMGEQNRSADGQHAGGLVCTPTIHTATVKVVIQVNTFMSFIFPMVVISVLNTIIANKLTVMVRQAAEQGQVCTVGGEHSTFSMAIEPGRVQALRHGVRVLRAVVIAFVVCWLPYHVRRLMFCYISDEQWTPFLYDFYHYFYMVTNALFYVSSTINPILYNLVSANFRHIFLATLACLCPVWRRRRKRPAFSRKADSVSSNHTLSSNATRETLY
MEKK2wt PB1 HTS: raises or lowers MEK5 binding to wildtype human MEKK2 PB1 domain. binding response (% of control), % at 10 µM. Q9Y2U5. bead flow cytometry, Alexa488-MEK5 binding to MEKK2 WT; actives lie on both sides. AID 1531. actives 1.1% (n = 290,000); in the data active = binding response below about 67% or above about 130%
TMEM16A act: mouse TMEM16A channel activation, primary screen; HEK293 TMEM16A/YFP-H148Q/I152L, iodide quench fluorescence; hits give low values; AID 623877; B-score at 10 µM; actives 0.3% (n = 340,000);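 active = fluorescence-ratio B-score plate-corrected deviation score at least 3 library SD below zero, with starting fluorescence score within 5 deviations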;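 also: channel opened by trigger with iodide after compound preincubation; score built on the fluorescence ratio of max minus min over baseline; more negative score means more quench and so TMEM16A activation or potentiation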
MEKK2wt confirm: raises or lowers MEK5 binding to wildtype human MEKK2, retest. shares compounds with MEKK3 PB1 HTS. AID 1892. actives 2.4% (n = 5,900). bead flow cytometry, Alexa488-MEK5 binding to MEKK2 WT; actives lie on both sides. binding response (% of control), % at 10 µM; in the data active = binding response below about 16% or above about 210%; inactive = in between
MEKK2mut-MEK5: signal of MEK5 binding to mutant human MEKK2, retest. bead flow cytometry, Alexa488-MEK5 binding to MEKK2 mutant. shares compounds with MEKK3 PB1 HTS. percent response, % at 10 µM. actives 2% (n = 5,900). AID 1893; in the data active = percent response mostly above about 71%, no sharp cut-off; inactive = mostly below about 38%;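 also: higher means compound restores mutant binding toward wildtype level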
MEKK3-MEK5 inh: confirmation of inhibitors of MEK5 binding to human MEKK3. actives 1.8% (n = 5,900). binding response (% of control), % at 10 µM. bead flow cytometry, Alexa488-MEK5 binding to MEKK3; hits give low values. shares compounds with MEKK3 PB1 HTS. AID 1894;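 active = binding response below 72% of control, or above a set upper limit, though filed actives all read lower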;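 also: 100% = DMSO only wells and 0% = binding blocked by excess unlabeled MEK5; lower values mean stronger disruption of MEK5 binding to MEKK3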
* = called active by the depositor; i = inactive; · = not tested or not shown; ! = not confirmed by another sample; [ ] = another dose, or the depositor's remark. An excerpt weighted towards active compounds, which were near 3.4% of everything screened.

SMILES | MEKK3 PB1 HTS | TMEM16A inh | MEKK2mut PB1 HTS | NTR1 ag | MEKK2wt PB1 HTS | TMEM16A act | MEKK2wt confirm | MEKK2mut-MEK5 | MEKK3-MEK5 inh
Cc1ccc(C2CC(=O)N(c3ccc(F)cc3)C3=C2C(=O)CCC3)cc1 (centres undefined) | 123* | i | 7 | -1 | 120 | i | 95 | -6 | 98
COc1cc2c(cc1NC(=S)Nc1cccc3ccccc13)oc1ccccc12 | 99 | i | -3 | 3 | 92 | i | · | · | ·
O=C(Nc1cccnc1)c1cc(F)c(F)cc1Cl | 1.0*[inhibitor] | i | -68 | 0 | 1.0*[inhibitor] | i | 109 | 3 | 96
COc1cccc(OC)c1NC(=O)Cc1nn(C)c(=O)c2ccccc12 | 125* | i | 8 | -1 | 123 | i | 98 | 1 | 98
CC1CCN(S(=O)(=O)c2ccc(S(=O)(=O)NCC(=O)C(C)(C)C)cc2)CC1 | 23*[inhibitor] | i | -22 | 1 | 32*[inhibitor] | i | 96 | -7 | 99
CCOC(=O)c1ccc(NC(=O)CCc2nc(-c3ccccc3)no2)cc1 | 130* | i | 7 | 0 | 120 | i | 106 | 2 | 104
C(=C\c1nc(N2CCCC2)c2ccccc2n1)/c1ccccc1 | 107 | i | 30 | 32 | 158* | i | 153 | 39 | 111
CCc1ccccc1NC(=O)CSc1nc2n[nH]c(C)c2c(=N)n1-c1cccc(OC)c1 | 114 | i | 19 | 8 | 140* | i | 109 | 1 | 101
CSc1ccccc1NC(=O)C1CCN(S(C)(=O)=O)CC1 | 111 | i | 14 | 0 | 110 | i | · | · | ·
CC(C)CN1CCNC(=O)C1CC(=O)NCCc1ccc(C(F)(F)F)cc1 (centres undefined) | 104 | i | 36 | 0 | 160* | i | 113 | 5 | 102
COc1ccc2[nH]cc(CCNC(=O)Cc3ccc(Cl)cc3)c2c1 | 106 | i | 7 | 6 | 104 | i | · | · | ·
COc1ccc(CCc2nnc(CCC(=O)NCc3cc(C(C)C)no3)o2)cc1 | 97 | i | -11 | 0 | 88 | i | · | · | ·
COc1cc(C(Nc2ccc(S(=O)(=O)N3CCC(C)CC3)cc2)C(=O)NCC2CCCO2)cc(OC)c1OC (centres undefined) | 109 | i | 3 | 3 | 109 | i | · | · | ·
COc1ccccc1OCCOCCOc1c(C)cc(C)cc1Br | 105 | i | 3 | 5 | 104 | i | · | · | ·
Fc1ccc([C@@H]2CCNC[C@H]2COc2ccc3c(c2)OCO3)cc1 | 112 | i | 6 | 4 | 144*! | i | 128 | 13 | 101
NC(=O)C1CCN(c2ncc(C(F)(F)F)cc2Cl)CC1 | 130* | i | 5 | -2 | 114 | i | 101 | 0 | 97
Cc1cc2cc(CNC(=O)c3ccc(Br)o3)ccc2n1C | 66*[inhibitor] | i | -3 | -1 | 45*[inhibitor] | i | 50 | -20 | 75
Cc1ccc(NC(=O)c2ccco2)c(NC(=O)c2ccc(Cl)cc2)c1 | 100 | i | 0 | 0 | 97 | i | · | · | ·
CCC(C)NCCCOc1c(C)cc(C)cc1Br (centres undefined) | 147* | i | 1 | -1 | 111 | i | 109 | 4 | 103
CCC(C)c1ccc(NC(=S)NCc2ccccc2OC)cc1 (centres undefined) | 99 | · | -3 | · | 97 | i | · | · | ·
O=c1[nH]c(SCc2nc3ccccc3c(=O)n2-c2ccccc2C(F)(F)F)nc2ccccc12 | 67*[inhibitor] | i | -2 | 2 | 75 | i | 98 | 4 | 101
CCCCCCCCCCCCN1C/C(=C\C(=O)OCC)c2cc(C(F)(F)F)ccc2S1(=O)=O | 109 | i | 51* | 15 | 67* | i | 98 | -2 | 96
